Drawing on ChEMBL document CHEMBL4513216, “Probing the Open Global Health Chemical Diversity Library for Multistage-Active Starting Points for Next-Generation Antimalarials” (ACS Infect Dis, 2020), this text covers INHIBITION for 55 compounds.

SMILES strings stand for the structures. Among all 69,000 compounds or so, about 8,600 (12%) showed an effect of 50% or more. The sample as a whole holds a higher share of strong results than the screen did.

The subject of this test is Plasmodium berghei. The experiment in a line: Screen against P. berghei liver stage (PbLuc), transformed with Luciferase, at 10uM. The conditions noted are these: tested at 10 uM. The test is classed as functional, HepG2.
In the case of `CCC(=O)N1CCC2(CCN(Cc3cccc(F)c3)CC2)CC1`, the INHIBITION is -6.97%.

As to `CC(=O)N1CCCC(Cc2cnc(-c3c(C)nn(C)c3C)cn2)C1` (stereo not given), the INHIBITION was -10.4%.

On to `O=C(Nc1cccc(CNCc2ccsc2)c1)C1CC1`, for which the INHIBITION worked out at 21.8%.

As to `COCCC1(C(=O)O)CCCN(C(=O)c2cc(F)ccc2OC)C1` (stereo not given), the INHIBITION is 79.7%.

Regarding `Cc1ccccc1-n1cnc(Cl)c1CO`, the INHIBITION turned out to be 59.3%.

In the case of `O=C1N[C@H]2OCCC[C@H]2[C@H](c2ccc(C(=O)O)cc2)N1`, the INHIBITION is given as -1.25%.

With `CC(C)=CCC1(C(=O)O)CCCN(c2ccnc(C)n2)C1` (stereo not given), the INHIBITION is reported as 47.4%.

Turning to `COc1cc(C2SC(C)=Nc3c2c(=O)[nH]n3C2CCCC2)ccc1O` (stereo not given), the INHIBITION is given as 24.7%.

Turning to `O=C(Nc1ccc(-c2nnc[nH]2)cc1)C1CCN1Cc1ccccc1` (stereo not given), the INHIBITION is recorded as -17.3%.

Turning to `CCS(=O)(=O)NC[C@]12COC[C@H]1CN(Cc1cccc(OC)c1)C2`, the INHIBITION came out at 39.2%.

As to `CN(C)C(=O)CCS(=O)(=O)Cc1cc(Cl)c2c(c1)OCCO2`, the INHIBITION is reported as 54.4%.

Consider `CC(C)c1cc(N2CCC(CCC(=O)NC3CC3)CC2)n2nccc2n1`, for which the INHIBITION is 33.5%.

Regarding `CS(=O)(=O)N1CCN(C(=O)CCn2cccn2)CC1`, the INHIBITION is reported as 17.32%.

Regarding `Cn1cc(-c2nnn3c2COC(CNC(=O)c2cccs2)C3)cn1` (stereo not given), the INHIBITION was 8.64%.

Consider `CC(NC(=O)N1CCN(c2ccccc2O)CC1)c1nncn1C` (stereo not given), for which the INHIBITION stood at -1.14%.

With `Cc1n[nH]c(C2CN(C(=O)CCc3ccco3)CCO2)n1` (stereo not given), the INHIBITION is -29.2%.

Consider `O=C(CCc1ccccc1)NCC(O)c1c(F)cccc1F` (stereo not given), for which the INHIBITION is given as 45.7%.

As for `CC(=O)N1CCN(Cc2ccc(OCc3nccn3C)cc2)CC1`, the INHIBITION is recorded as 1.78%.

With `CN(CCC#N)C(=O)C(C)(C)Oc1ccc(C(N)=O)cc1`, the INHIBITION is recorded as 25.3%.

For the compound `Cn1ccc(C2CCCCCN2C(=O)c2cccnc2)n1` (stereo not given), the INHIBITION came to -1.16%.

For `Cc1nc[nH]c1C(=O)N1CCC2(CN(C)C(=O)O2)C1` (stereo not given), the INHIBITION is -11.2%.

As for `FC1(F)CCN(c2ccccc2)CC12CCN(c1ncccn1)C2` (stereo not given), the INHIBITION is -15.3%.

Turning to `FC(F)(F)c1nc(NC2CCCC2)c2ccccc2n1`, the INHIBITION is 88.4%.

Take `CCOc1ncccc1NC(=O)NC1CCN(C(=O)C2CC2)CC1`: the INHIBITION was found to be 41.2%.

For `CN(CCn1ccc2ccccc21)C(=O)Cc1nnn[nH]1`, the INHIBITION worked out at 62.8%.

Regarding `FC(F)Oc1ccc(CN2CCOC3(CCOCC3)C2)cc1Cl`, the INHIBITION was 38%.

As to `Cc1cccc(-n2cnc(Cl)c2CO)c1`, the INHIBITION was found to be 28%.

With `CCN(CC)CCNc1c(-c2ccccc2)c(=O)c1=O`, the INHIBITION is on record as 4.07%.

On to `O=C(c1ccccn1)N1CCC2(CNS(=O)(=O)c3cnccc3O2)C1` (stereo not given), for which the INHIBITION is recorded as 17.6%.

Regarding `O=C(c1sccc1-n1cnnn1)N1CCCCC1`, the INHIBITION is 17.4%.

`CN(Cc1cccc(-n2cccn2)c1)C(=O)c1cccc(N(C)C)c1`: the INHIBITION was determined as 22.1%.

Regarding `CCN1CCC(NC(=O)CN2CCCC2Cn2cccn2)CC1` (stereo not given), the INHIBITION was 19%.

Turning to `COCCN1C[C@@H]2CC[C@H]1CN(CC(=O)Nc1ccn(C)n1)C2`, the INHIBITION is 21.2%.

Regarding `Cc1cnc(N2CCC(c3ccncc3)CC2)nc1-c1ccnn1C`, the INHIBITION was 68%.

For the compound `COc1cc(CNCCn2cccn2)c2c(c1)CC(C)O2` (stereo not given), the INHIBITION is reported as 75.2%.

For the compound `CC(C)c1nn(C)c(N(C)C)c1CNCc1cccnc1N(C)C`, the INHIBITION was 14.815%.

As for `Cc1ccc(CN2CCC3(CCCN3S(C)(=O)=O)CC2)s1`, the INHIBITION is 25.8%.

In the case of `Cc1ccc(C(O)CNC(=O)NCc2csc(C)n2)cc1` (stereo not given), the INHIBITION came out at -34%.

For `CN(C)c1ncccc1C(=O)N1CCCC1Cn1cccn1` (stereo not given), the INHIBITION was -21.5%.

Regarding `O=C(NC[C@H]1OC[C@@H](NC2CCC(F)(F)CC2)[C@@H]1O)Nc1ccccc1`, the INHIBITION is recorded as 25.3%.

Turning to `COc1ccc(C(CO)NC(=O)Nc2cccc(C(C)=O)c2)cc1` (stereo not given), the INHIBITION was -6.51%.

Take `CC1N(C)C(=O)COC12CCN(C(=O)Cc1ccsc1)CC2` (stereo not given): the INHIBITION amounted to 77.7%.

For the compound `COc1cccc(OCCc2nnc(NC(C)=O)s2)c1`, the INHIBITION is recorded as -8.9%.

Take `CSc1nccc(N2CCC(NCc3ccc4nsnc4c3)CC2)n1`: the INHIBITION was found to be 76.9%.

With `O=C(O)c1nnn(-c2ccccc2)c1-c1ccncc1`, the INHIBITION is recorded as 54%.

For `CCOc1ccccc1OCCN(C)Cc1nccn1C`, the INHIBITION is 20.5%.

`CN(C)Cc1cnc2n1CCN(C(=O)NC1CCCC1)CC2`: the INHIBITION is 43.8%.

On to `O=C(c1ccc(-n2ccnc2)cc1)N1CCCC(n2ccnc2)C1` (stereo not given), for which the INHIBITION worked out at 2.3%.

With `Cc1ccccc1CCCN(C)S(C)(=O)=O`, the INHIBITION is 24.2%.

Turning to `CC(=O)N1CCN(C(=O)CCCc2nc(C(C)C)no2)CC1`, the INHIBITION stood at -8.61%.

For the compound `CN(C)Cc1cc(C2CCN(C(=O)C3CCCNC3)CC2)nn1C` (stereo not given), the INHIBITION is listed as 27.2%.

Regarding `O=C(c1ccsc1)N1C[C@@H]2CCN(C(=O)c3cscn3)[C@@H]2C1`, the INHIBITION is listed as 27.5%.

As for `O=C1CC(c2ccc(Cl)c(Cl)c2)c2c(n3ccsc3nc2=O)N1` (stereo not given), the INHIBITION was 36.2%.

On to `COc1ccc(C(=O)C2CCCN(c3nccc(N)n3)C2)c(C)c1` (stereo not given), for which the INHIBITION stood at 51.2%.

Turning to `Cn1ccnc1N1CCN(C(=O)Cc2ccc(F)cc2)CC1`, the INHIBITION is recorded as 0%.
